# High-throughput results from PubChem.
# ELG1 genotoxic = genotoxicity induction in ELG1-luciferase HEK293T cells; AID 504466; 1.3% of 330,000 active; HEK293T ELG1-luciferase reporter, luminescence, 16 h; Potency, µM (highest dose often 46 µM), without a hit: top-dose activity change, positive = activation, actives largely listed as activators; note: % of control where 0% means no effect; nearly all actives have a fitted effect of over 60% in size
#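 Genotoxicity was scored as increased ELG1-luciferase reporter signal, measured by ONE-Glo luminescence (30 min, room temperature). Compound or vehicle exposure of the HEK293T reporter cells lasted 16 hr at 37°C.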
# SMN2 splice enh = SMN2 splice variant enhancement. HEK293 SMN2-luciferase splicing reporter, luminescence, 30-36 h. 2.8% of 210,000 active. Potency, µM (doses to about 46.1 µM), for inactives: top-dose activity change, positive = activation, actives largely listed as activators; note: % of control where 0% means no effect; nearly all actives have a fitted effect of over 55% in size
#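 qHTS luciferase splicing reporter: luminescence rises when SMN2 exon 7 is included in transfected HEK293 cells. Compound exposure lasted 30-36 h at 37C, with 4.5 mM final sodium butyrate as control, followed by a ONE-Glo read.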
# Rab9 promoter act = activates the Rab9 promoter. Huh7 Rab9 promoter-luciferase reporter, luminescence, 24 h. Potency, µM (highest dose often 9.22 µM), for the others: at the top dose activation, negative = inhibition, most hits filed as activators. 2.8% of 320,000 active. AID 485297; note: % of control where 0% means no effect; nearly all actives have a fitted effect of over 60% in size
#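 Cell-based reporter: Huh7 stable for Rab9 promoter-driven luciferase, plated in reduced-serum medium with 10% FBS at 1500 cells/well, compound-treated 24 h at 37 °C, luminescence read after 10 min reagent.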
# NPC1 promoter act = NPC1 promoter activation; Huh7 NPC1 promoter luciferase reporter, 24 h; Potency, µM (highest dose often 9.22 µM), for the others: top-dose activation, usual class: activators; 2.4% of 320,000 active; note: % of control where 0% means no effect; nearly all actives have a fitted effect of over 60% in size
#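 In 1536-well qHTS, Huh7 cells harboring an NPC1 promoter–luciferase construct received compound for 24 h; activation was quantified by luminescence following luciferase reagent addition.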
# FLuc counter = firefly luciferase modulation, counter-screen for miR-21 project | P08659 | purified FLuc, Km substrates, luminescence inhibition | Potency, µM (top dose mostly 57.5 µM), inactives show at the top dose activity change, negative = inhibition, usual class: inhibitors | 6.9% of 360,000 active | AID 588342;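 note: plate controls were vehicle for no effect and reference inhibitor for full effect; nearly all actives have a fitted effect of over 55% in size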
# Target sequence (P08659 whole entry, looked up): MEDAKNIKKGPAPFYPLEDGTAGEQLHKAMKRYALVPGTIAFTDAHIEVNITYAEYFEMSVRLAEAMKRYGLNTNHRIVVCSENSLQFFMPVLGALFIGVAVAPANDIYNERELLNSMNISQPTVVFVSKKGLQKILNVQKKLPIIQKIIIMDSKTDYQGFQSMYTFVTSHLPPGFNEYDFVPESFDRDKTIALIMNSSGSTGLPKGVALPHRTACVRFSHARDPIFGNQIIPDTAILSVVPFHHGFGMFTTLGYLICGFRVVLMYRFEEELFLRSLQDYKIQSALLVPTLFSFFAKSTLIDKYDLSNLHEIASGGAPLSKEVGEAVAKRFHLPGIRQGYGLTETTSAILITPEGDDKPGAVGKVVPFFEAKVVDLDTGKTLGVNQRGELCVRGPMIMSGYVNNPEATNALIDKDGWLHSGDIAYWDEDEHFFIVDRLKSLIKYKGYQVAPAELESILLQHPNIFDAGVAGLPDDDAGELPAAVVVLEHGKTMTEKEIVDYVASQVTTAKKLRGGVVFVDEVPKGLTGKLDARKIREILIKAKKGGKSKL
#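 Purified P. pyralis luciferase (10nM final) with 10uM D-luciferin and 10uM ATP (Km levels) in 50mM Tris acetate pH 7.5, 10mM Mg acetate, 0.01% Tween-20, 0.05% BSA; qHTS 6-point titration, ~60 µM downward; luminescence read.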
# Numbers without * were called inactive; ? = inconclusive; . = no result given; ! = a repeat was not active; [ ] = remark or other dose. Compounds with a hit are over-represented: about 7.4% of the library has one in this group of screens. Calls come from the whole dose curve; as a rule, active = well fitted curve in the direction sought with a large enough effect; inconclusive = small, poorly fitted or top-dose-only effect, or another doubt; inactive = no such curve, though single readings can be large; an effect the other way counts as inactive or inconclusive. Potency is the fitted concentration of half-maximal effect.
SMILES,ELG1 genotoxic,SMN2 splice enh,Rab9 promoter act,NPC1 promoter act,FLuc counter
Cc1ccc(C2=CC(c3ccccc3C)n3c(nc4ccccc43)N2)cc1 (configuration not stated),.,.,.,.,6.01µM*
Clc1nnc(N/N=C/c2ccccc2)c2ccccc12,7.08µM*,17.8µM*,?,20.9%,2.69µM*
CC(C)(C)c1ccc(Oc2nc3ccccn3c(=O)c2/C=C(\C#N)c2nc3ccccc3[nH]2)cc1,.,1.9%,.,.,0.6%
O=c1oc(-c2ccc(Br)cc2)nc2ccccc12,?,.,3.16µM*,2.24µM*,?
CCC(=O)Nc1cccc(-c2nc3ccccc3c(=O)o2)c1,-3.0%,-9.9%,5.1%,-4.0%,?
Cc1cc(C(=O)Nc2ccc3c(c2)OCO3)cs1,7.31µM*,12.6µM*,1.26µM*,1.78µM*,4.78µM*
O=C(Cc1n[nH]c(=O)c2ccccc12)OCC(=O)c1ccc2c(c1)OCCO2,?,-18.6%,-10.1%,-7.5%,13.5µM*
O=[N+]([O-])c1nn(-c2ccc3c(c2)OCCO3)n(O)c1=NCc1ccccc1Cl,?,12.6µM*,?,?,6.01µM*
COCCn1c(C)cc(/C=C2/SC(=O)N(CC(=O)N3CCCC3)C2=O)c1C,17.0%,.,15.6%,2.0%,19µM*
COc1ccc(Oc2ncc3nc(C)c(=O)n(Cc4ccc(F)cc4)c3n2)cc1,.,-48.9%,.,.,.
O=C(COC(=O)c1cccnc1Cl)c1ccc(Cl)cc1Cl,-0.5%,-4.5%,-8.0%,-0.3%,0.757µM*
COc1ccc(-c2cc(C(=O)NCC3CCCO3)c3ccccc3n2)cc1 (configuration not stated),-5.7%,7.1%,17.3%,13.5%,12µM*
CCOC(=O)C1(Cc2cccc(Cl)c2)CCCN(C(=O)CCOC)C1 (configuration not stated),5.5%,.,15.0%,4.1%,?
COC(=O)c1ccc2c(c1)C(C)(C)C(/C=C/c1ccccc1O)=[N+]2C,?,-93.3%,-45.3%,-42.1%,15.1µM*
Cc1ccc(OCc2cc(C(=O)N3CC4C[C@@H]5CC3C[C@H](C4)C5)no2)cc1C,?,.,1.41µM*,3.55µM*,8.49µM*
Cc1cc(C(=O)CSc2ccccc2)cc(C)c1O,?,.,-0.1%,?,19µM*
COc1ccccc1-c1cc(C(=O)Nc2cccnc2)no1,18.4µM*,26.7%,25.1%,?,6.75µM*
Cc1ccc2c(c1)c1c(c(=O)n(Cc3ccccc3)c(=O)n1Cc1cccc(C(F)(F)F)c1)n2C,.,.,.,.,1.2%
Cc1ccc(CNC(=O)CCCN2C(=O)c3cccnc3Oc3ccc(Cl)cc32)cc1,.,.,.,.,-10.9%
Fc1ccc(N=Cc2ccc[nH]2)cc1,1.0%,.,-3.9%,-0.3%,-9.0%
c1ccc(C2=Nc3ccccc3SC2c2nc3ccccc3[nH]2)cc1 (configuration not stated),.,?,.,.,16.9µM*
O=C(Nc1cccnc1Cl)c1cc(-c2ccco2)on1,16.4µM*,-7.7%,?,4.7%,5.36µM*
O=C(O)c1ccc(-c2nnc(-c3ccccc3)o2)cc1,?,.,?,0.316µM*,5.36µM*
Cc1cc(C)cc(N2CCn3c2nc2c3c(=O)n(CCCc3ccccc3)c(=O)n2C)c1,.,.,.,.,-17.0%
CC(C)c1ccc(/C=C2\SC(=S)N(CC(=O)NCCCN3CCOCC3)C2=O)cc1,?,.,0.3%,5.5%,1.35µM*
SMILES,ELG1 genotoxic,SMN2 splice enh,Rab9 promoter act,NPC1 promoter act,FLuc counter
O=C(Nc1cccc(C(F)(F)F)c1)Nc1cccs1,.,5.2%,.,.,12µM*
Clc1nnc(NN=C2CCCC2)c2ccccc12,1.9%,-9.4%,1.3%,-5.5%,?
COc1ccccc1C(=O)Nc1nnc(S(=O)(=O)N(C)c2ccc(Cl)cc2)s1,.,.,.,.,-6.7%
Cc1ccccc1C(=O)Nc1ccccc1C(=O)N/N=C\c1ccco1,-0.7%,-3.5%,-5.2%,0.5%,?
Clc1ccc2oc(-c3cccnc3)nc2c1,8.6%,-2.3%,?,?,15.1µM*
Cc1ccc(C)c2nc3sc(C(=O)N4CCOCC4)c(N)c3cc12,?,.,?,14.8%,?
Cc1cnc(NC(=O)CCc2ccccc2)s1,?,.,8.9%,-13.6%,?
Cc1ccc(C(=O)O/N=C(\N)c2ccccn2)c(Cl)c1,?,.,0.708µM*,?,0.019µM*
O=C(Nc1ccccc1)O[C@@H]1C[C@H]2CCC(=O)N3CC[C@@H](C1)[C@@H]23,?,.,?,?,21.3µM*
O=C(NCCS(=O)(=O)N1CCN(c2ccccc2)CC1)C(c1ccccc1)c1ccccc1,.,.,.,.,7.5%
COc1cc2c(cc1OC)/C(=C/C(=O)c1ccc(C)cc1)NCC2,7.3%,.,5.7%,-2.3%,16.9µM*
C=CCOC(=O)N[C@@H](c1ccc(Br)cc1)C(C(C)=O)C(C)=O,.,8.0%,.,.,.
Cc1[nH]cnc1C(=O)N/N=C/c1c(Cl)cccc1Cl,24.0%,.,?,?,15.1µM*
Cc1onc(-c2ccccc2Cl)c1C(=O)Nc1nnc(-c2ccc(Cl)cc2Cl)s1,-18.2%,0.4%,-1.5%,1.7%,?
Cc1ccc(C(=O)Nc2ccc3c(c2)nc2n3CCSC2)cc1,?,.,0.562µM*,0.708µM*,2.69µM*
CN(C)Cc1c(-c2ccc(Cl)cc2)nc2ccccn12,?,12.6µM*,?,?,12µM*
Cc1cccc(C(=O)Nc2nc(C)c(C(=O)Nc3ccc4c(c3)CCC4)s2)c1,9.0%,?,-3.2%,0.1%,6.75µM*
COCCN(Cc1nc(-c2ccc(-c3ccccc3)cc2)oc1C)C(C)C,0.92µM*,.,?,-19.9%,9.53µM*
CC1=NOC(=O)/C1=C/c1ccc(-c2ccc(Cl)cc2)o1,-13.4%,-15.6%,-3.8%,-2.6%,8.49µM*
COc1cc(OC)c(NC(=O)c2nn(C)c3c2COc2ccccc2-3)cc1Cl,.,.,.,.,3.4%
Cc1nc(-c2ccc(NC(=O)c3ccccc3)cc2)cs1,-13.5%,.,-13.8%,-6.9%,-1.0%
COc1ccc2cc(-c3csc(-c4cccnc4)n3)ccc2c1,12.6µM*,12.6µM*,?,3.16µM*,2.13µM*
CCOc1ccc(N2C(=O)/C(=C/c3ccccc3)N=C2SC)cc1,?,-11.1%,?,3.55µM*,-8.5%
O=C(O)CCC/C=C\C[C@@H]1[C@@H](/C=C/[C@H](O)C2Cc3ccccc3C2)[C@@H](F)C[C@@H]1O,.,.,?,5.5%[46.1 µM],.
Cc1ccc(C)c(CN2CCCN(Cc3ccc(F)cc3)S2(=O)=O)c1,.,.,.,.,0.3%
O=C(Nc1cc(-c2ccccc2)[nH]n1)c1ccc(Cl)cc1,?,.,3.16µM*,2µM*,10.7µM*
COc1ccc(C(=O)N2CC(=O)Nc3ccc(C)cc3C2c2ccc(F)cc2)c(OC)c1 (configuration not stated),.,3.0%,.,.,-11.8%
Cn1c(SCC(=O)Nc2ccc(N3CCOCC3)cc2)nnc1-c1ccco1,1.0%,.,2.4%,-3.5%,16.9µM*
Cc1ccc(N2CC(NC(=O)c3ccc(S(=O)(=O)N(C)C)cc3)CC2=O)cc1C (configuration not stated),.,.,.,.,-4.8%
CC(=O)N1N=C(c2ccc(C)cc2)CC1c1ccc2c(c1)OCO2 (configuration not stated),?,.,?,2.82µM*,15.1µM*
